Measurements published in PubChem BioAssay (NCATS).
Records with an inconclusive call do not appear. Active and inactive are the calls of the source. Calls come from the whole dose curve; as a rule, active = well fitted inhibition curve with a large enough effect; inconclusive = small, poorly fitted or top-dose-only effect; inactive = no such curve, though single readings can be large or run the other way.

assay: qHTS Screen of the MIPE 4.0 Collection Against Ewings Sarcoma (TC71) (AID 1259253); conditions: TC71 Ewing sarcoma viability, CellTiter-Glo, 48 h; series mostly up to 45.8 µM; viability (% of DMSO): at the top concentration; note: nearly all actives have a fitted effect of over 40% in size;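 for viability (% of DMSO): 100% = DMSO-treated cells and 0% = medium-only wells without cells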
Procedure, shortened: (§1)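 Log-phase cells in RPMI with 5% FBS attached for 4 h, then received compounds as a titration for 48 h at 37C, 5% CO2. Viability was read by CellTiter-Glo luminescence and normalized to DMSO and no-cell wells.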
Potency is the fitted concentration of half-maximal effect.

| SMILES | Potency | viability (% of DMSO) |
| --- | --- | --- |
| CCCCC(C)(C)[C@H](O)C=C[C@H]1[C@H](O)CC(=O)[C@H]1CC=CCCCC(=O)O | 18.7 µM (active) |  |
| CC1(COc2ccc3c(c2)ncn3-c2ccc3cccc(N4CCC(N)CC4)c3n2)COC1 |  | 0.747% (inactive) |
| O=C(NCCCCN1CCOCC1)c1cc2ccccc2o1 |  | 103% (inactive) |
| CC(=O)O[C@]1(C(C)=O)CC[C@H]2[C@@H]3C=C(Cl)C4=CC(=O)[C@@H]5C[C@H]5[C@]4(C)[C@@H]3CC[C@@]21C | 13.2 µM (active) |  |
| CCC[C@H](Nc1nc(-c2ccc(NC(=O)NCC)c(OC)c2)ncc1C)c1cccnc1 | 0.0093 µM (active) |  |
| COc1cc2nc(-c3cc(F)ccc3O)nc(N[C@@H]3CNC[C@@H]3C(C)(C)O)c2cc1OC | 20.9 µM (active) |  |
| O=C(Nc1cccc2c(=O)cc(-c3nn[nH]n3)oc12)c1ccc(OCCCCc2ccccc2)cc1 | 18.7 µM (active) |  |
| CC[C@H](C=C[C@@H](C)[C@H]1CC[C@H]2[C@@H]3CC=C4C[C@@H](O)CC[C@]4(C)[C@@H]3CC[C@]12C)C(C)C |  | 108% [at 23.2 µM] (inactive) |
| CN1CCC(COc2cnc(-c3cccc(Cn4nc(-c5cccc(C#N)c5)ccc4=O)c3)nc2)CC1 | 13.2 µM (active) |  |
| CC(C)Oc1cc(Nc2nc(N[C@@H](C)c3ccc(F)cn3)ncc2Cl)[nH]n1 | 16.6 µM (active) |  |
| CC[C@]1(O)C[C@H]2CN(CCC3=c4ccccc4=N[C]3[C@@](C(=O)OC)(c3cc4c(cc3OC)N(C)[C@H]3[C@@](O)(C(N)=O)[C@H](O)[C@]5(CC)C=CCN6CC[C@]43[C@@H]65)C2)C1 | 0.0264 µM (active) |  |
| CCOC(=O)N1CCN([N+]([O-])=NOc2cc(ON=[N+]([O-])N3CCN(C(=O)OCC)CC3)c([N+](=O)[O-])cc2[N+](=O)[O-])CC1 |  | 98.5% (inactive) |
| CCOC(=O)[C@H](CCc1ccccc1)N[C@@H](C)C(=O)N1CCCC1C(=O)O (stereo partly specified) | 16.6 µM (active) |  |
| Cc1ccc(NC(=O)Nc2cc(C(F)(F)F)ccc2F)cc1Nc1ccc2c(c1)NC(=O)C2=Cc1ccc[nH]1 | 26.4 µM (active) |  |
| C=C[C@@H]1CN2CCC1C[C@@H]2C(O)c1ccnc2ccc(OC)cc12 (stereo partly specified) | 4.18 µM (active) |  |
| CN1CCN2c3ncccc3Cc3ccccc3C2C1 (stereo unspecified) |  | 122% (inactive) |

assay: qHTS Screen of the MIPE 4.0 Collection Against Ewings Sarcoma (EW8) (AID 1259255); conditions: EW8 Ewing sarcoma viability, CellTiter-Glo, 48 h; series mostly up to 45.8 µM; viability: at the top concentration; note: nearly all actives have a fitted effect of over 35% in size;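 for viability: 100% = DMSO-treated cells and 0% = medium-only wells without cells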
Procedure, shortened: as §1

| SMILES | Potency | viability |
| --- | --- | --- |
| C=C1c2cccc(O)c2C(O)=C2C(=O)[C@@]3(O)C(O)=C(C(N)=O)C(=O)[C@@H](N(C)C)[C@@H]3[C@@H](O)[C@H]12 | 23.5 µM (active) |  |
| N#CC1(c2cccc(C(=O)Nc3cc(Oc4ccc5nc(NC(=O)C6CC6)sc5n4)ccc3F)c2Cl)CC1 | 20.9 µM (active) |  |
| CN(C)CCOc1ccc(C(=C(CCCl)c2ccccc2)c2ccccc2)cc1 |  | 113% (inactive) |
| COc1cc2nc(-c3cc(F)ccc3O)nc(N[C@@H]3CNC[C@@H]3C(C)(C)O)c2cc1OC | 23.5 µM (active) |  |
| CC[C@H](C=C[C@@H](C)[C@H]1CC[C@H]2[C@@H]3CC=C4C[C@@H](O)CC[C@]4(C)[C@@H]3CC[C@]12C)C(C)C |  | 103% [at 23.2 µM] (inactive) |

assay: qHTS Screen of the MIPE 4.0 Collection Against Ewings Sarcoma (TC32) (AID 1259256); conditions: TC32 Ewing sarcoma viability, CellTiter-Glo, 48 h; series mostly up to 45.8 µM; viability (percent of control): at the top concentration; note: nearly all actives have a fitted effect of over 45% in size;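 for viability (percent of control): 100% = DMSO-treated cells and 0% = medium-only wells without cells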
Procedure, shortened: as §1

| SMILES | viability (percent of control) | Potency |
| --- | --- | --- |
| Cc1cnc(CNC(=O)c2c(=O)c3ccc(N4CCCN(C)CC4)nc3n3c2sc2ccccc23)cn1 | 114% [at 23.2 µM] (inactive) |  |
| CCC[C@H](N[C@@H](C)C(=O)N1[C@@H]2CCCC[C@H]2C[C@H]1C(=O)O)C(=O)OCC | 115% (inactive) |  |
| CCn1c(-c2nonc2N)nc2cncc(CNC3CCNCC3)c21 |  | 14.8 µM (active) |
| Cn1c(=O)c(-c2c(Cl)cccc2Cl)cc2cnc(Nc3cccc(C(=O)O)c3)nc21 | 98% (inactive) |  |
| O=C1NC(=O)C(c2cnc3ccccn23)=C1c1cn2c3c(cccc13)CN(C(=O)N1CCOCC1)CC2 |  | 16.6 µM (active) |
| Cc1c(-c2cccc3c(CCCOc4cccc5ccccc45)c(C(=O)O)n(Cc4cccnc4)c23)c(COc2ccc(N3CCN([S+](=O)([O-])N(C)C)CC3)cc2)nn1C |  | 18.7 µM (active) |
| O=C(Nc1cccc(C(F)(F)F)c1)Nc1cc(S(=O)(=O)NC2CC2)ccc1-c1ccsc1 |  | 18.7 µM (active) |
| C[C@@]1(c2cc(-c3cncnc3)c(F)cc2F)CCSC(N)=N1 | 124% (inactive) |  |
| Cc1cc(CS(=O)(=O)c2ccccc2)cc(OCc2ccc(CN3CCC[C@H]3CO)cc2)c1 |  | 20.9 µM (active) |
| O=C1Nc2ccc(I)cc2C1=Cc1cc(Br)c(O)c(Br)c1 |  | 20.9 µM (active) |
| CCc1cccc(CC)c1NC(=O)N1Cc2[nH]nc(NC(=O)c3ccc(N4CCN(C)CC4)cc3)c2C1 |  | 0.526 µM (active) |
| Nc1[nH]nc2nnc(-c3c(-c4ccccc4)nn4ccccc34)cc12 |  | 11.8 µM (active) |
| Cc1nc(NC(=O)N2CCC[C@@H]2C(N)=O)sc1-c1csc(C(C)(C)C)n1 |  | 6.62 µM (active) |
| CCNC(=O)c1noc(-c2cc(C(C)C)c(O)cc2O)c1-c1ccc(CN2CCOCC2)cc1 |  | 0.059 µM (active) |
| CC1C(=O)OC2C(O)C34C5CC(C(C)(C)C)C36C(OC(=O)C6O)OC4(C(=O)O5)C12O (stereo unspecified) | 120% (inactive) |  |
| COc1ccc(-c2cc(=O)c3c(O)cc(O[C@@H]4O[C@H](CO[C@@H]5O[C@@H](C)[C@H](O)[C@@H](O)[C@@H]5O)[C@@H](O)[C@H](O)[C@@H]4O)cc3o2)cc1O |  | 26.4 µM (active) |
| CCCCC(C)(C)[C@H](O)C=C[C@H]1[C@H](O)CC(=O)[C@H]1CC=CCCCC(=O)O |  | 23.5 µM (active) |
| CC1(COc2ccc3c(c2)ncn3-c2ccc3cccc(N4CCC(N)CC4)c3n2)COC1 | 2.86% (inactive) |  |
| O=C(NCCCCN1CCOCC1)c1cc2ccccc2o1 | 110% (inactive) |  |
| CC(=O)O[C@]1(C(C)=O)CC[C@H]2[C@@H]3C=C(Cl)C4=CC(=O)[C@@H]5C[C@H]5[C@]4(C)[C@@H]3CC[C@@]21C |  | 16.6 µM (active) |
| CCC[C@H](Nc1nc(-c2ccc(NC(=O)NCC)c(OC)c2)ncc1C)c1cccnc1 | 103% (inactive) |  |
| O=C(Nc1cccc2c(=O)cc(-c3nn[nH]n3)oc12)c1ccc(OCCCCc2ccccc2)cc1 |  | 18.7 µM (active) |
| CN1CCC(COc2cnc(-c3cccc(Cn4nc(-c5cccc(C#N)c5)ccc4=O)c3)nc2)CC1 |  | 20.9 µM (active) |
| CC(C)Oc1cc(Nc2nc(N[C@@H](C)c3ccc(F)cn3)ncc2Cl)[nH]n1 |  | 16.6 µM (active) |
| CC[C@]1(O)C[C@H]2CN(CCC3=c4ccccc4=N[C]3[C@@](C(=O)OC)(c3cc4c(cc3OC)N(C)[C@H]3[C@@](O)(C(N)=O)[C@H](O)[C@]5(CC)C=CCN6CC[C@]43[C@@H]65)C2)C1 | 105% (inactive) |  |
| CCOC(=O)N1CCN([N+]([O-])=NOc2cc(ON=[N+]([O-])N3CCN(C(=O)OCC)CC3)c([N+](=O)[O-])cc2[N+](=O)[O-])CC1 |  | 4.18 µM (active) |
| CCOC(=O)[C@H](CCc1ccccc1)N[C@@H](C)C(=O)N1CCCC1C(=O)O (stereo partly specified) |  | 16.6 µM (active) |
| Cc1ccc(NC(=O)Nc2cc(C(F)(F)F)ccc2F)cc1Nc1ccc2c(c1)NC(=O)C2=Cc1ccc[nH]1 |  | 26.4 µM (active) |
| C=C[C@@H]1CN2CCC1C[C@@H]2C(O)c1ccnc2ccc(OC)cc12 (stereo partly specified) |  | 1.18 µM (active) |
| CN1CCN2c3ncccc3Cc3ccccc3C2C1 (stereo unspecified) | 135% (inactive) |  |
